The results in this text go back to PubChem BioAssay (NCI).

SMILES strings stand for the structures. The panel holds about 83,000 compounds, 20% with a hit somewhere; the sample as a whole holds those more often.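 Percent growth is the endpoint: 0 to 100 indicates growth inhibition (40 means 60% inhibition), 0 means no net growth, and negative values indicate cell death.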 Values without a mark were called inactive. Activity calls are given as the source filed them. The calls were made as follows: active = growth percent below 10; inactive = the rest.

The assay relates to IGROV1 ovarian. Kind of assay: NCI-60 one-dose screen, 48 h (100 = growth as untreated, 0 = no growth, -100 = all killed). As to conditions: 10 µM unless noted.
Take `O=S(=O)(NCCNc1nccc(-n2cnc3ccccc32)n1)c1ccc(Br)cc1`: the growth is 90.7%.
`NS(=O)(=O)c1ccc(Nc2nc(N/N=C/c3ccccn3)nc(Nc3ccccc3)n2)cc1`: the growth was -30.3% (active).
The figure for `NC(N)=Nc1ccc(Oc2cccc(Nc3ccc(Br)c(C(F)(F)F)c3)c2)cc1` is 0.582% (active).
For the compound `O=c1[nH]c2ccccc2cc1CSc1ccccc1Nc1nccc(-c2ccc(Cl)cc2)n1`, the growth is 89.6%.
The figure for `COc1ccccc1C(=O)Nc1cccc2c1C(=O)C(=O)C=C2` is 79.2%; for `CCO/C=N/C1=C(C#N)C(c2ccc(F)cc2)c2sc3c(C)cccc3c2O1` (centres undefined) it is 18.7%; for `O=C(NNc1nc2cc(F)ccc2n2c(CN3CCCC3)ccc12)c1cnccn1` it is 13.8%.
Turning to `COc1cc(-c2nn(C(C)(C)C)cc2-c2ccnc(NCCCNS(=O)(=O)c3ccccc3)n2)ccc1Cl`, the growth was 55.2%.
The figure for `O=C(NCc1ncc[nH]1)c1ccc(-c2nc3ccc4[nH]ncc4c3c3c2CCCC3)cc1` is 3.6% (active).
For the compound `O=C(NNc1nc2cc(F)ccc2n2c(CO)ccc12)c1cnccn1`, the growth is 14.9%.
As to `O=[N+]([O-])c1cc(/C=N/Nc2nc(N/N=C/c3ccc(Cl)c([N+](=O)[O-])c3)nc(N3CCCCC3)n2)ccc1Cl`, the growth is 52.7%.
With `COc1c(N2CC3CCCNC3C2)c(F)cc2c(=O)c(C(=O)N/N=C/c3ccccc3)cn(C3CC3)c12` (centres undefined) the figure was 99.6%; with `O=C(CNc1nc(-c2cccc([N+](=O)[O-])c2)cs1)Nc1cccc(Cl)c1`, 102%.
On to `O=S(=O)(NCCNc1nccc(-n2cnc3ccccc32)n1)c1ccc(C(F)(F)F)cc1`, for which the growth was 66.4%.
The figure for `CC(C)(C)c1ccc(C(=O)Nc2sc3c(c2C(N)=O)CC/C(=N\O)C3)cc1` is 27.6%; for `CC(=O)c1nnn(-c2c(C(=O)n3nc(C)cc3C)sc(=S)n2-c2ccccc2)c1C` it is 95.6%.
Consider `CNC(=O)c1c(NC(=O)c2ccccc2C(F)(F)F)sc2c1CCC(=O)C2`, for which the growth is 36.6%.
For `O=C(NNc1nc2cc(F)c(F)cc2n2cccc12)c1cnccn1`, the growth is 19.5%.
The figure for `COc1cc(Nc2c(C#N)cnn3cc(-c4cnn(CC(C)(C)O)c4)cc23)ccc1Cl` is 4.87% (active); for `CCCCCCCn1cc2c(N[C@H](C)c3ccccc3)ncnc2n1` it is 89.9%.
Take `O=C(Cn1cc(-c2ccccc2)nn1)Nc1nc(-c2ccc(Cl)cc2)cs1`: the growth is 108%.
The figure for `CCOC(=O)C(=O)CC(=O)N1C(=S)NC(=O)C1CC(C)C` (centres undefined) is 97.5%.
The figure for `O=C1Nc2ccccc2/C1=C/c1ccc(CO)n1-c1ccc(Cl)cc1` is 48.1%; for `CCO/C=N/C1=C(C#N)C(c2ccc(OC)cc2)c2sc3c(CC)cccc3c2O1` (centres undefined) it is 38.4%.
For `O=C1[C@@H]2Cc3c([nH]c4ccccc34)[C@H](c3c(Cl)cccc3Cl)N2C(=O)CN1C1CCN(CC2CCCCC2)CC1`, the growth was 58.4%.
The figure for `Cc1nn(-c2ccccc2)c2ncnc(N/N=C/c3cccc(O)c3)c12` is 54.9%.
For the compound `CS(=O)(=O)Nc1cc(-c2ccc3ncc(C#N)c(NCc4cccc(F)c4)c3c2)cnc1Cl`, the growth is -42.5% (active).
With `Cc1ccc(-n2cc(/C=C/C(=O)c3ccc(O)cc3)c(-c3ccc(S(C)(=O)=O)cc3)n2)cc1` the figure was 47.7%; with `CC1(C)NCCC[C@]2(C)[C@H]3C/C(=N\O)C4[C@@H]5C[C@@](C)(CO)CC[C@]5(C)CC[C@@]4(C)[C@]3(C)CC[C@@H]12` (some centres undefined), 96.5%; with `C#CCNC1CCC(c2csc(C#C)n2)=C1C` (centres undefined), -63.6% (active).
Take `NS(=O)(=O)c1ccc(Nc2nc(Nc3ccccc3)nc3nnc(SCC(=O)NC4CCCCC4)n23)cc1`: the growth is 95.5%.
`O=C(CNc1nc(-c2cccc([N+](=O)[O-])c2)cs1)Nc1cccc([N+](=O)[O-])c1`: the growth is -28.3% (active).
In the case of `O=C(CSc1nc2ccccc2c(=O)n1-c1ccc(Cl)cc1)N/N=C/c1ccc(N2CCCCC2)cc1`, the growth was 55.5%.
On to `O=C(c1ccc(Cl)cc1)C1[C@H](c2ccc(Cl)cc2)[C@@H](c2ccccc2)NC12C(=O)Nc1ccccc12` (some centres undefined), for which the growth was 44.9%.
Consider `CC(=O)c1ccc(Nc2nc(SCC(C)C)nc(-c3ccc(F)cc3)c2C#N)cc1`, for which the growth was 111%.
`Fc1ccc(-c2cc3nc(C(Cl)Cl)nc(-c4ccc(F)cc4)n3n2)cc1`: the growth was 31.4%.
With `CNc1ncc2cc(-c3ccc(-c4ncccc4F)cc3Cl)c(=O)n(CC3OCC(N)CO3)c2n1` (centres undefined) the figure was -2.32% (active); with `C#C[C@]1(O)CC[C@H]2[C@@H]3CC=C4c5sc(-c6ccc7c(c6)OCO7)nc5CC[C@]4(C)[C@H]3CC[C@@]21C`, 34.8%; with `C=CCn1c(SCC(=O)Nc2ccc(C(=O)/C=C/c3ccc(C)cc3)cc2)nnc1-c1c[nH]c2ccccc12`, 78.4%.
